Screens: PubChem, Broad Institute
F508del corr – F508del CFTR correction, initial screen, CFBE line, single point; activity (quench increase), % at 7.58 µM; hit rate 0.36% among 350,000; AID 720511, 2013; CFBE cells, YFP halide quenching; stimulated with forskolin plus potentiator P3; % fluorescence drop versus neutral controls;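 active = mean added fluorescence quench of at least 8% versus neutral control, with both replicates also reaching 8%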;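 also: cells transiently co-express mutant CFTR-F508del with the halide-sensitive YFP; corrector assay measuring rescue of mutant channel to the surface after 24 h compound exposure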
NSD2 inh – NSD2 histone methyltransferase inhibitors, primary screen, biochemical, AlphaScreen, single concentration, set 2 | Histone-lysine N-methyltransferase NSD2 (Homo sapiens), O96028 | NSD2 peptide methylation, 120 min | AID 743445, 2014 | inhibition, % at 12.5 µM | hit rate 0.54% among 310,000; in the data active = inhibition above about 50%
ALR H2O2 inh – inhibitors of human ALR sulfhydryl oxidase, primary screen, biochemical, H2O2 detection, HRP-luminol luminescence, single point | AID 485317, 2010 | purified ALR, DTT oxidation | hit rate 3.8% among 290,000 | inhibition, % (concentration not given with the values) | FAD-linked sulfhydryl oxidase ALR (Homo sapiens), P55789;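 active = mean replicate inhibition above about 79%, with every replicate also reaching it, limit read from the data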
Target sequence (P55789 whole entry, looked up): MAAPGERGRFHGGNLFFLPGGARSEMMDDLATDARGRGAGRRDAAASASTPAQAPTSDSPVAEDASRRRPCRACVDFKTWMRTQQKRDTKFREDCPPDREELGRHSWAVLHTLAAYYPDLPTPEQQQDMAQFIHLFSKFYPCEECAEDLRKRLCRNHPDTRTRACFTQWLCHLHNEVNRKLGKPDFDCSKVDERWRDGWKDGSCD
PglD DTNB – C. jejuni PglD acetyltransferase inhibitors, primary screen, biochemical, DTNB colorimetric, single point; inhibition, % at 12.5 µM; purified PglD enzyme, DTNB colorimetric CoA detection; hit rate 0.098% among 360,000; UDP-N-acetylbacillosamine N-acetyltransferase PglD (Campylobacter jejuni); AID 602405, 2012; in the data active = inhibition above about 16%, passing the limit was not always enough
CASP6 VEID inh – human caspase-6 inhibitors, primary screen, biochemical, VEID-R110 fluorescence, single point, set 2. P55212. purified caspase-6, Z-VEID-R110 cleavage fluorescence. inhibition, % at 12.5 µM. hit rate 0.53% among 350,000;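 active = mean inhibition across replicates at least about 35%, with every replicate also reaching that limit, limit read from the data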
Target sequence (P55212 24-179 limits assumed): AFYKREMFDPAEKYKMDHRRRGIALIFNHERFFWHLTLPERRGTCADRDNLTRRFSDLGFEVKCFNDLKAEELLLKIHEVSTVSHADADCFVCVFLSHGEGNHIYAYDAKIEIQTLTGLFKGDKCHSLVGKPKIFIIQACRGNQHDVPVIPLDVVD
Target sequence (P55212 194-293 limits assumed): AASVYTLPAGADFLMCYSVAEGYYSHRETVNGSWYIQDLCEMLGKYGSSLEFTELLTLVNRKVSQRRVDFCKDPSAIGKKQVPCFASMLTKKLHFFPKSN
HIV Env fusion – inhibitors of HIV-1 Env-driven cell-cell fusion, primary screen, HeLa-JRFL effector, CEM21 target cells, luciferase. inhibition, % at 12.3 µM. hit rate 1.1% among 360,000. AID 651610, 2012;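 active = mean replicate inhibition score of at least 50 and every replicate individually at or above 50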
Hits are given with their value; . = inactive; / = not tested or not shown; [ ] = dose if it differs, or a comment. In the library only some 4.1% were active in any assay of this set; here they are far more common.

SMILES	F508del corr	NSD2 inh	ALR H2O2 inh	PglD DTNB	CASP6 VEID inh	HIV Env fusion
COc1ccc(-c2ccc3c(c2)[C@@H]2[C@@H](CCN2C(=O)c2cnccn2)[C@H](CO)N3)cc1	.	/	/	.	.	/
CCc1nc2c(OCc3ccc(C(F)(F)F)cc3)cccn2c1N(C)C(=O)c1ccco1	.	.	/	.	.	57
Cc1ccccc1-c1nc(CS(=O)CC(=O)NCc2ccc3c(c2)OCO3)c(C)o1 (stereo not given)	.	.	98	.	.	.
CCn1c(-c2ccc(N)cc2)nc2ccccc21	.	/	92	.	.	.
CCN(CC)c1ccc(Nc2nc(N3CCOCC3)c3ccccc3n2)cc1	/	/	99	.	/	57
NC1=NC[C@H](Cc2ccccc2)N1CCCCC1CCCCC1	.	/	.	.	.	.
O=C(CN(CC1CCCO1)S(=O)(=O)c1ccc(S(=O)(=O)NC2CC2)cc1)Nc1ccccc1 (stereo not given)	/	.	.	.	/	/
COC(=O)c1sc(-c2ccccc2)cc1NC(=O)C1CC1	.	.	.	/	.	.
CN(C)c1ccc(C(=O)N2CCNC(=O)C2CC(=O)Nc2ccc(F)cc2)cc1 (stereo not given)	.	.	.	.	.	.
c1ccc(-c2csc3ncnc(NCCCN4CCOCC4)c23)cc1	/	.	.	.	/	/
COc1ccccc1-c1cc(C(=O)Nc2c(C)n(C)n(-c3ccccc3)c2=O)no1	.	.	96.9	/	.	/
O=C(O)C1=C2C(=O)Nc3cccc(c32)C2(C1)C(=O)Nc1ccccc12 (stereo not given)	.	/	/	.	60	.
C[C@@H]1CN([C@@H](C)CO)C(=O)Cc2cc(NC(=O)Nc3ccccc3)ccc2O[C@H]1CN(C)S(=O)(=O)c1cccs1	.	/	/	.	.	.
CC(NC(=O)CCn1ccc2cc(S(=O)(=O)N3CCCC3)ccc21)c1ccccc1 (stereo not given)	.	.	.	.	.	57
COc1ccc(NC(=O)/C(C#N)=C\c2ccc(Br)o2)cc1	.	.	/	/	45	.
COc1ccc(-c2ccc([C@@H]3[C@@H](CO)N4C(=O)CN(C(=O)Cc5ccccn5)C[C@@H]34)cc2)cc1	.	/	/	/	/	/
CCC(=O)/C=C1/Sc2ccc(OC)cc2N1CC	.	.	77	.	.	/
Cc1ccc2[nH]c(C(=O)O)c(-c3ccccc3)c2c1	/	/	98	.	/	/
Cc1cccc(C)c1NS(=O)(=O)c1ccc(-c2ccc(=O)[nH]n2)o1	.	.	.	.	40.6	.
COCC(=O)N1C[C@H](C)[C@@H](OC)CN(C)C(=O)c2ccc(NC(=O)Nc3ccccc3)cc2OC[C@@H]1C	.	/	/	/	.	/
COc1ccc2c3c([nH]c2c1)[C@H](CO)N(C(=O)CN1CCOCC1)CC31CCN(C(C)=O)CC1	.	/	/	/	/	/
CC(C)C[C@@H](COCc1ccc(C(F)(F)F)cc1)N1CCN(C(=O)c2ccc(C(F)(F)F)cc2)CCC1=O	9.6	/	/	/	.	.
CCC(C)Sc1cc(C)c(C#N)c2nc3ccccc3n12 (stereo not given)	/	.	/	.	/	.
COc1ccc(/C=N/Nc2nonc2N)c(OC)c1	.	.	.	/	.	65
Oc1ccc(C[C@H]2CN([C@@H](Cc3ccccc3)CN3CCC[C@@H]3CN3C(=S)NC[C@@H]3Cc3ccccc3)C(=S)N2CC2CCCCC2)cc1	.	/	/	.	.	.
SMILES	F508del corr	NSD2 inh	ALR H2O2 inh	PglD DTNB	CASP6 VEID inh	HIV Env fusion
Cc1cccc(-n2c(CNC(=O)c3cccc([N+](=O)[O-])c3C)n[nH]c2=S)c1	.	.	.	.	.	.
Cc1ccccc1N/C(=N/S(=O)(=O)c1ccccc1)c1ccc(F)cc1	.	.	.	/	.	.
COc1ccc2c(c1)[C@H]1[C@H](CO2)[C@H](c2ccccc2)[C@]2(C)C(=O)Nc3ccc(C)cc3C(=O)N12	.	/	.	.	.	.
CC1OC2CC(=O)OC2C2=C1C(=O)c1c(O)cccc1C2=O (stereo not given)	.	/	/	.	85	/
COc1ccc(OC)c(NC(=O)CSc2nn3c(=O)c(C)nnc3s2)c1	.	/	86	.	.	.
CCC(=O)N1C[C@H](C)[C@H](OC)CN(C)C(=O)c2ccc(NC(=O)Nc3ccc(Cl)cc3)cc2OC[C@@H]1C	.	/	/	/	/	.
Cc1cc2c(cc(C(=O)O)n2C)s1	/	.	79	.	/	/
O=C(N/N=C(\CC(=O)c1cccs1)C(F)(F)F)c1cccnc1	.	.	.	/	.	.
O=S(=O)(c1ccc(Cl)c(NC(=S)Nc2ccccc2N2CCOCC2)c1)N1CCOCC1	.	.	98	/	/	.
N#Cc1sc2nccc(Nc3ccccc3)c2c1N	.	.	.	.	.	62
O=C(CSCc1ccc(Cl)cc1)Nc1nccs1	.	.	.	.	.	/
Cc1ccc(Nc2nc(/N=C/N(C)C)n[nH]2)cc1C	.	.	98	/	.	.
CC(C)CC(COCc1ccc(Cl)cc1)N1CCN(C(=O)c2cccc(C(F)(F)F)c2)CCC1=O (stereo not given)	.	/	.	.	.	.
COc1cccc(NC(=O)N[C@@H]2CC[C@@H](CC(=O)N3CCN(C)CC3)O[C@@H]2CO)c1	.	/	/	.	.	.
Cc1noc(C)c1CSCC(=O)Nc1cc(S(=O)(=O)N2CCCCC2)ccc1OC(C)C	.	.	.	/	.	.
CCOC(=O)N1CCN(C(=O)CSCC(=O)Nc2nc(-c3ccc(OC)cc3)cs2)CC1	/	.	98.6	.	/	.
CCN(CC)c1ccc(NC(=O)COC(=O)COc2ccccc2[N+](=O)[O-])cc1	.	.	99	/	.	/
C[C@@H]1CN([C@@H](C)CO)C(=O)c2cc(NS(=O)(=O)c3ccccc3)ccc2O[C@@H]1CN(C)S(=O)(=O)c1cccs1	.	/	/	.	.	.
CCOC(=O)c1cc2c(C)n(-c3ccc(C)cc3)c(C)c2ccc1=O	/	.	.	.	/	.
O=C(O)/C=C\C(=O)Nc1ccc(N2CCN(c3cccc(Cl)c3)CC2)cc1	.	.	99	/	.	.
Oc1ccc(Nc2nc(-c3ccccc3F)nc3ccccc23)cc1	.	.	99.5	.	.	.
CCn1c(C)nc2cc(C(=O)NNC(=S)Nc3ccccc3OC)ccc21	.	/	.	/	.	.
N#C/C(=N\O)c1nc2ccccc2[nH]1	/	.	.	/	/	.
CC(CCc1ccco1)NC(=O)CCc1nnc2ccc(NCc3ccccc3Cl)nn12 (stereo not given)	.	.	.	.	.	77
